Screening results (PubChem BioAssay)
DT40 TDP1 no CPT: qHTS for Inhibitors of human tyrosyl-DNA phosphodiesterase 1 (TDP1): qHTS in cells in absence of CPT; DT40 Tdp1-/- hTDP1 cells, no CPT, ATP luminescence, 48 h; hit rate 15% among 420,000; Potency, µM (series often up to 46.2 µM), inactives show at the highest dose activity change, negative = growth inhibition, hits mostly inhibitors; AID 686978, 2013; also: nearly all actives have a fitted effect of over 55% in size
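Chicken DT40 Tdp1-/- cells complemented with human TDP1, screened without camptothecin (DMSO vehicle only), 400 cells/well. Compounds pin-transferred, cells incubated at 37 °C for at least 48 hr. Growth read as ATP-dependent luminescence (CellTiter-Glo, 30 min at RT).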
HT1080-NT tox: kills 2HG-producing HT-1080-NT fibrosarcoma cells. HT-1080-NT fibrosarcoma viability, CellTiter-Glo ATP luminescence, 48 h. Potency, µM (top dose mostly 46.1 µM), for inactives: at the top dose activity, negative = less viability, most hits filed as cytotoxic. AID 686970. hit rate 1.6% among 360,000;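 also: NT is the 2HG producing partner of a matched IDH1 knockdown line; 0% = DMSO-treated cells and -100% = media-only wells without cells; nearly all actives have a fitted effect of over 55% in size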
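Viability of the 2HG-overproducing fibrosarcoma line after 48 hours of compound exposure at 37 degrees C was determined by luminescence with CellTiter-Glo, and concentration-effect curves were then fitted and categorized.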
KB-3-1 cytotox: KB-3-1 parental cell cytotoxicity; Potency, µM (highest dose often 46.1 µM), usual class: cytotoxic; KB-3-1 viability, CellTiter-Glo ATP luminescence, 72 h; hit rate 1.4% among 400,000; also: nearly all actives have a fitted effect of over 60% in size
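Screening of KB-3-1 cells (DMEM, 10% FBS, phenol-red free) ran from lowest to highest compound concentration; after 72 h at 37 °C viability was read luminescently and curves fitted.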
HT1080 IDH1KD tx: HT-1080 IDH1 knockdown cell toxicity (counter line). HT-1080 IDH1 knockdown viability, ATP luminescence, 48 h. Potency, µM (series often up to 46.1 µM), for inactives: at the highest dose activity, negative = toxicity, usual class: cytotoxic. hit rate 2% among 360,000. AID 686971;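 also: 0% = DMSO wells and -100% = cell-free medium wells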
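In this qHTS, HT-1080 cells depleted of IDH1 are exposed for 48 h at 37 °C to compound titrations. Toxicity is scored from CellTiter-Glo luminescence, with DMSO as full viability and medium alone as none.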
TDP1 cell CPT: DT40-hTDP1 cell growth loss with CPT; AID 686979; hit rate 12% among 420,000; chicken DT40 Tdp1-/-;hTDP1 cells + 20 nM CPT, ATP luminescence, 48 h; Potency, µM (series often up to 46.2 µM), for inactives: top-dose activity change, negative = growth inhibition, most hits filed as inhibitors; also: nearly all actives have a fitted effect of over 55% in size
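Cell growth measured by CellTiter-Glo luminescence after a minimum 48 h, 37 C compound exposure with 20 nM CPT in Tdp1-knockout DT40 cells stably expressing hTDP1, seeded 400/well; qHTS titration format.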
KB-V1 MDR tox: KB-V1 MDR subline cytotoxicity; Potency, µM (titrated, usually from 46.1 µM), usual class: cytotoxic; hit rate 3.4% among 400,000; KB-V1 MDR cells viability, CellTiter-Glo, 72 h; also: nearly all actives have a fitted effect of over 60% in size
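Cells of the MDR subline KB-V1 are plated, dosed with compound at multiple concentrations, and incubated 72 h at 37 degrees C; CellTiter-Glo is then added and luminescence read after 10 min.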
Starred values were filed as active, the others as inactive; i = inactive; u = inconclusive; x = no result given; [ ] = remark or other dose. Rows were chosen to be rich in hits. Some 19% of all compounds tested hit in one or more screens of this group. Calls follow the shape of the dose curve; as a rule, active = well fitted curve in the direction sought with a large enough effect; inconclusive = small, poorly fitted or top-dose-only effect, or another doubt; inactive = no such curve, though single readings can be large; an effect the other way counts as inactive or inconclusive. Unless noted, % is scaled to controls: 0 for no effect and ±100 for the full control effect; potency is read from the fitted curve at half-maximal effect.

SMILES	DT40 TDP1 no CPT	HT1080-NT tox	KB-3-1 cytotox	HT1080 IDH1KD tx	TDP1 cell CPT	KB-V1 MDR tox
C/C(=N\NC(=O)CNC(=O)c1cccs1)c1ccc(Cl)c(Cl)c1	u	u	i	u	2.59µM*	i
O=C(CCl)N1N=C(c2ccco2)CC1c1cccs1 (stereo unspecified)	1.84µM*	u	u	23.1µM*	2.06µM*	23.1µM*
CCOc1ccc(-n2c(C)nc3cc(C(=O)NCc4ccc(C)cc4)ccc32)cc1	16.4µM*	x	x	x	u	x
CCCCCCCN1C2=NCCCN2c2ccccc21	2.31µM*	-6.9%	u	u	2.59µM*	u
COc1ccc(C)cc1NC(=S)N1CC(C)OC(C)C1 (stereo unspecified)	18.3%	10.5%	i	17.1%	-9.1%	i
CCOC(=O)COc1ccc(CC)cc1C(=O)c1ccn2nc(-c3ccccc3)cc2n1	23.1µM*	x	i	x	14.6µM*	i
O=C(CSC1CC(=O)N(c2ccc(C(=O)O)cc2)C1=O)Nc1ccc2ccccc2c1 (stereo unspecified)	u	-0.3%	i	-5.2%	u	i
COc1cc(O)ccc1-c1nc2cc(C)ccn2c1Nc1ccccc1C	25.9µM*	x	i	x	13µM*	u
O=C(C1CCC1)N1CCc2cc(S(=O)(=O)N3CCN(c4ccccn4)CC3)ccc21	u	-1.8%	i	-14.7%	u	u
CCOc1ccc2[nH]c(=O)c(CN(CCOC)C(=O)N3CCOCC3)cc2c1	-8.1%	7.1%	i	12.4%	2.7%	i
O=C(NCc1ccc(C(F)(F)F)cc1)c1cccc2c(-c3ccc(F)c(F)c3)coc12	u	-21.4%	i	-14.8%	u	i
Cc1ccc(-c2cc(C(=O)N3CCN(c4ccc(O)cc4)CC3)c3ccccc3n2)cc1	u	u	u	u	u	i
CC(=O)c1ccc(N2Cc3ccccc3C2=NC(=O)c2cccs2)cc1	u	-2.7%	i	-7.9%	u	u
Cc1cccc(NC(=S)NNC(=O)c2cccc([N+](=O)[O-])c2)c1	-21.7%	-5.6%	i	8.2%	-14.8%	i
CC(=O)c1ccc2noc(-c3ccccc3)c2c1	-12.4%	14.4%	i	0.9%	-9.2%	u
CC(=C1C(=O)c2ccccc2C1=O)N1CCC(C(N)=O)(N2CCCCC2)CC1	-14.6%	-2.3%	i	6.9%	2.0%	i
CCCOc1ccc(Nc2cc(C)nc(C)n2)cc1	u	x	i	x	23.1µM*	i
CC(=O)Oc1ccc(/C=N\NC(=O)c2cc3c(ccc4ccccc43)o2)cc1	u	-2.3%	i	-0.2%	u	i
O=C(CC1C[C@H](C(=O)N2CCOCC2)[C@@]2(CCC3CCCC3)c3[nH]c4ccccc4c3CCN2C1=O)NCCc1ccccn1 (stereo partly specified)	u	-3.7%	i	-2.5%	20.6µM*	i
C[C@@]12C(=O)N(Cc3ccc(F)cc3)CC(=O)N1[C@H]1c3cc(Cl)ccc3OC[C@@H]1[C@@H]2c1ccccc1	18.4µM*	-8.0%	u	-10.8%	23.1µM*	i
CCCCn1cnc2c(SCc3ccc(Br)cc3)nc(N)nc21	u	14.6µM*	i	16.4µM*	u	i
O=C(/C=C/c1ccccc1[N+](=O)[O-])c1ccc(F)cc1	18.4µM*	u	u	-25.3%	13µM*	23.1µM*
CCN(CC)CCNC(=O)c1ccc2nc(CCc3ccccc3)oc2c1	u	x	i	x	u	i
COc1ccc(CNn2c(-c3cccs3)nc3ccccc3c2=O)cc1OC	10.3µM*	-27.2%	i	-27.8%	7.31µM*	23.1µM*
O=C(Nc1ccc2c(c1)nc1n2CCSC1)c1ccccc1	-29.5%	-1.5%	u	0.7%	-28.6%	13µM*
SMILES	DT40 TDP1 no CPT	HT1080-NT tox	KB-3-1 cytotox	HT1080 IDH1KD tx	TDP1 cell CPT	KB-V1 MDR tox
Cc1cccc(C)c1NC(=O)C1CCCN1S(=O)(=O)c1ccc2c(c1)n(C)c(=O)c(=O)n2C (stereo unspecified)	6.0%	-0.8%	i	0.2%	6.4%	i
COc1ccccc1CCNC(=O)c1cccc(NC(=O)CC2SC(N3CCCCC3)=NC2=O)c1 (stereo unspecified)	u	-5.6%	i	3.4%	u	i
Cc1ccc(C)n1-c1cccc(NC(=O)c2ccccc2)c1	u	-14.3%	i	-26.4%	u	23.1µM*
Cc1ccc(-c2nc3ccc(C)cn3c2Cc2ccsc2)cc1	14.6µM*	u	i	u	u	i
O=C(NNC(=O)c1ccccc1O)c1ccc(S(=O)(=O)Nc2ccccc2F)cc1	u	23.1µM*	u	u	u	i
CC1Cc2cc(S(=O)(=O)CCC(=O)NC3CCCCC3)ccc2N1C(=O)C1CC1 (stereo unspecified)	-0.1%	10.0%	i	3.9%	u	i
CC(C(=O)Nc1ccccc1)c1ccc(-c2ccccc2)c(F)c1 (stereo unspecified)	23.1µM*	u	u	20.6µM*	18.4µM*	i
CCC1CCCCN1C(=O)CSc1nnc(-c2c[nH]c3ccccc23)o1 (stereo unspecified)	u	-16.0%	i	-11.9%	20.6µM*	i
Cc1cccc(N(CC(O)CON=C2c3ccccc3-c3ccccc32)S(C)(=O)=O)c1 (stereo unspecified)	u	u	i	u	u	i
O=C(CSc1nnc(-c2ccc(Cl)cc2)o1)N1CCc2ccccc21	0.1%	x	i	x	5.2%	i
O=C(NC1CCCC1)c1cc(COc2ccc3ncccc3c2)on1	2.06µM*	u	i	u	3.66µM*	u
O=C(C1CC1)N1N=C(c2ccccc2)CC1(O)C(F)(F)C(F)(F)F (stereo unspecified)	-2.7%	-0.2%	i	5.1%	18.4%	u
COc1ccc(-n2nc3c(N4CCC(C(=O)N5CCC(C)CC5)CC4)nnc(C)c3c2C)cc1	u	-14.4%	i	-13.3%	u	i
